PubChem BioAssay

biological target: Alpha-2C adrenergic receptor (Homo sapiens) (UniProt P18825); experiment: compounds altering alpha2C-coupled GIRK flux – cell-based, HEK293 alpha2C/GIRK1/2, thallium flux, primary screen (AID 624); details: thallium flux BTC fluorescence, at 10 µM, actives lie on both sides;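 also: slope of fluorescence ratio to pre-addition baseline per second over 15 to 24 s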
Sequence (P18825 whole entry, looked up): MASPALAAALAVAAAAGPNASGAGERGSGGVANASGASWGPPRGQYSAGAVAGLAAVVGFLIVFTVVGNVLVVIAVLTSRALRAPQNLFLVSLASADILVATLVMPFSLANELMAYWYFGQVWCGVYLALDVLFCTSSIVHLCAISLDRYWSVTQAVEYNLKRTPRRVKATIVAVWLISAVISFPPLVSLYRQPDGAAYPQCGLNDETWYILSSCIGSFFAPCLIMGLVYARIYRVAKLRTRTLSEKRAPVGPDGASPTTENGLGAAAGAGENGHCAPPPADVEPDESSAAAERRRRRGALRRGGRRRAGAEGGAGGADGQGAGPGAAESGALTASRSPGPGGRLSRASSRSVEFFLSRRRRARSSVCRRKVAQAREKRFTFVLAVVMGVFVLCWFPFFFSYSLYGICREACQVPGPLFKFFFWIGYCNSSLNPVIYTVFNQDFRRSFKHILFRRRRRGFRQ

slope, inactive:
NS(=O)(=O)c1ccc(NC(=O)CSc2nnc(Cc3cccs3)n2-c2ccccc2)cc1 0.00519, O=C(O)CSc1ncn[nH]1 0.00435, Cc1ccc2c(C(=O)CN3CCSCC3)c(C)[nH]c2c1 0.00551, COc1cccc(CC(=O)Nn2c(C)nc3ccccc3c2=O)c1 0.00573, Cc1nnc(SCc2cccc(Oc3ccccc3)c2)n1N 0.00543, CC(CCc1ccccc1)NC(=O)C1CCN(S(=O)(=O)c2cnc[nH]2)CC1 (stereo unspecified) 0.00556, Cc1ccc(C)n1-c1ccc(-n2cnnn2)cc1 0.00396, CC(OC(=O)CNC(=O)C12CC3CC(CC(C3)C1)C2)C(=O)Nc1ccc(N2CCOCC2)cc1 (stereo unspecified) 0.00563, CC(C)CC(c1nnnn1C(C)(C)C)N1CCN(C2CCCC2)CC1 (stereo unspecified) 0.00477, CCOC(=O)C1=C(c2ccccc2)N2CCS(=O)(=O)N=C2S1 0.0047, CCOC(=O)Nc1ccc2c(c1)N(C(=O)CCN1CCOCC1)c1ccccc1S2 0.00608, c1cnc(NCCNc2ncccn2)nc1 0.00555, CN(C)C(=O)COc1ccc2cc(-c3ccccc3)c(=O)oc2c1 0.0053, COc1ccc(COC(=O)c2n[nH]c3ccccc23)cc1F 0.00618, Cc1cc(C(=O)COC(=O)CCc2nc3ccccc3s2)c(C)n1C 0.00538, Cn1c(=O)cc(SCC(=O)NCc2cccnc2)c2ccccc21 0.00505
